# Data reported in PubChem BioAssay (NCATS).
# Values joined by “and” are separate entries in the source; they are usually repeats but may differ in a detail not shown here. Identical values can stand only once. Values without a mark were called inactive. Results filed as inconclusive are left out. Entries that show only a call come without a potency. Active and inactive are the calls of the source. Unless noted, calls follow the shape of the dose curve; as a rule, active = well fitted curve in either direction with a large enough effect (not every such curve was filed as active); inconclusive = small, poorly fitted or top-dose-only effect, or another doubt; inactive = flat fitted curve, though single readings scatter.
# Columns and labels:
# [1] = target: Lysosomal acid glucosylceramidase (Homo sapiens) (UniProt P04062); test: Glucocerebrosidase-p2 (AID 348; in the data active = potency below about 10 µM; also: potency is read from the fitted curve at half-maximal effect); settings: purified GBA, blue fluorogenic substrate, 40 min
# Procedure, shortened: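 Compounds titrated from 0.6 nM upwards against 0.2 nM enzyme in pH 5.9 citric acid/KH2PO4, taurocholate, tween-20; blue fluorogenic substrate 80 uM, 40 min room temperature, stopped and read Ex 365/Em 440 for AC50.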
# [2] = AP1 Signaling Pathway (AID 357); settings: ME-180 AP-1-bla reporter, EGF-induced, beta-lactamase ratio, 5 h; series mostly up to 17.2 µM;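 also: ME-180 reporter cells stimulated with EGF at its EC50 level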
# Procedure, shortened: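 Cells are seeded overnight, exposed to compound titrations and an EC50 level of EGF for 5 hours at 37 °C, then loaded with CCF4 dye for 2.5 hours. Beta-lactamase activity under the AP-1 element is read as a blue/green ratio.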
# [3] = NFAT Signaling Pathway (AID 444); settings: Jurkat NFAT-bla M1, carbachol, beta-lactamase ratio, 5 h;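 also: carbachol stimulus at about its EC50 of 1 µM final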
# Procedure, shortened: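 Read-out: CCF4 FRET ratio (460 nm/530 nm) after 1 h RT dye loading, used for %activity and AC50 from titration series. Cells: Jurkat NFAT-β-lactamase/M1 line, treated with compound plus 1 uM carbachol for 5 h, 37 °C.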
# [4] = target: Glucocorticoid receptor (Homo sapiens) (UniProt P04150); test: GR-GFP Redistribution (AID 450;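 active = compounds whose dose series gives a full or clear partial fitted curve of increased nuclear translocation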; also: potency is read from the fitted curve at half-maximal effect); settings: U2OS GR-GFP nuclear translocation, laser cytometry, 2 h
# [5] = target: Glucocorticoid receptor (Homo sapiens) (UniProt P04150); test: GR-EFC Redistribution (AID 451; calls by dose curve; also: potency is read from the fitted curve at half-maximal effect); settings: CHO-K1 GR-EFC translocation, beta-gal luminescence, 2 h
# Procedure, shortened: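 Translocation of GR-ED fusion to nuclear EA restores b-gal, read by luminescence after 1 h room-temperature detection. Engineered CHO-K1 biosensor cells, 1,000/well, exposed 2 h at 37 C to titrations up to 46 uM final.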
# [6] = target: Mitogen-activated protein kinase 10 (Mus musculus) (UniProt Q61831); test: JNK3 AlphaScreen Assay (AID 530); settings: JNK3 lysate, c-Jun phosphorylation; series mostly up to 25.6 µM;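 also: kinase came from lysate of stimulated human HepG2 cells; signal reports phosphorylation of biotinylated GST-cJun 1-79 at Ser73 with 10 µM ATP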
# Procedure, shortened: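 Room-temperature AlphaScreen kinase assay; pre-activated HepG2 lysate as JNK3 source, biotin-GST-cJun(1-79) substrate, 10 uM ATP, compound 15 min preincubation.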
# [7] = Stat Signaling Pathway (AID 446); settings: ME-180 SIE beta-lactamase reporter, IL-6 stimulated, 5 h; series mostly up to 17.2 µM;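 also: ME-180 cervical cancer cells given 40 pM IL-6 alongside compound; SIE-controlled beta-lactamase reporter measured as 460/530 nm FRET emission ratio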
# Procedure, shortened: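 ME-180 SIE-bla cells; overnight plating; cpd + IL-6 40 pM, 5 h, 37 C; LiveBLAzer 2.5 h RT; 460/530 nm emission ratio. Normalized to 300 pM IL-6 and 125 nM JAK inhibitor controls.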
# [8] = target: Cytochrome P450 1A2 (Homo sapiens) (UniProt P05177); test: p450-cyp1a2 (AID 410; calls by dose curve; also: potency is read from the fitted curve at half-maximal effect); settings: recombinant CYP1A2, luciferin-ME demethylation, luminescence; series mostly up to 25.6 µM
# Procedure, shortened: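 Human CYP1A2 (20nM) demethylated Luciferin-ME at its Km (100uM) in 100mM KPO4. After 10 min compound preincubation, NADPH regeneration ran the reaction 60 min at room temperature. Luciferin was read by luminescence, normalized to 57 uM furafylline.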
# [9] = Cell Viability - BJ (AID 421; calls by dose curve;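 also: potency is read from the fitted curve at half-maximal effect; cells exposed to compound for 40 hours at 37 °C before readout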); settings: BJ fibroblast viability, qHTS
# Procedure, shortened: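 Luminescent ATP signal (CellTiter-Glo, 20 min at room temperature) served as the read-out of viable BJ cells after 40 hours of compound treatment. Responses were scaled between DMSO and 100 uM tamoxifen, and AC50 values were obtained by Hill modeling.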
# [10] = Cell Viability - Jurkat (AID 426;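 active = dose-dependent loss of cell ATP signal giving a full or clear fitted curve, ranked by lower potency value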; also: potency is read from the fitted curve at half-maximal effect); settings: qHTS
# Procedure, shortened: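 Jurkat (clone E6-1, human T-cell leukemia) cells, 5000/well in complete medium, were exposed to compound for 40 hr at 37 °C. Viability was read as intracellular ATP by CellTiter-Glo luminescence; AC50 came from Hill fits of concentration-response data.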
# [11] = Cell Viability - Hek293 (AID 427;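 active = compounds whose dose-response curve shows a full or clear partial loss of cell viability, called from curve shape rather than a numeric limit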;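 also: potency is read from the fitted curve at half-maximal effect; cells exposed to compound for 40 hours at 37 °C before reading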); settings: qHTS
# Procedure, shortened: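 Luminescent ATP read-out (CellTiter-Glo, 20 min RT) after 40 hr compound exposure at 37 °C in complete medium. Signal normalized to DMSO (basal) and 100 uM tamoxifen (100% inhibition); concentration-response fitted with the standard Hill equation to give AC50.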
# [12] = Cell Viability - HepG2 (AID 433; calls by dose curve;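 also: potency is read from the fitted curve at half-maximal effect; potency for ATP loss meaning cytotoxicity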); settings: qHTS
# Procedure, shortened: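 ATP luminescence (CellTiter-Glo) after 40 h compound exposure, 37 °C, HepG2, 1500 cells/well, complete medium. Normalized: DMSO = basal, 100 uM tamoxifen = 100% inhibition. AC50 via standard Hill equation.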
# [13] = Cell Viability - MRC5 (AID 434; calls by dose curve;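 also: potency is read from the fitted curve at half-maximal effect; potency reflects cytotoxicity seen as loss of intracellular ATP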); settings: MRC5 lung fibroblast viability, qHTS
# Procedure, shortened: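 qHTS cytotoxicity in human lung fibroblast MRC5 cells; 40 hr treatment, 37 °C; cellular ATP by luciferase luminescence; DMSO = 0%, 100 uM tamoxifen = 100% inhibition; Hill-fit AC50.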
# [14] = Cell Viability - SK-N-SH (AID 435; calls by dose curve; also: potency is read from the fitted curve at half-maximal effect); settings: SK-N-SH neuroblastoma cell viability qHTS
# Procedure, shortened: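 CellTiter-Glo ATP luminescence, 20 min RT read; cells pre-plated 5 hr, compound 40 hr at 37 °C, 1500 cells/well, complete medium. Normalized DMSO = 0, 100 uM tamoxifen = 100% inhibition; Hill-fit AC50.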
# [15] = Cell Viability - N2a (AID 540; active = well fitted curve in the direction sought with a large enough effect; an effect the other way counts as inactive or inconclusive; also: nearly all actives have a fitted effect of over 45% in size); settings: N2a mouse neuroblastoma cell viability; series mostly up to 92.2 µM
# Procedure, shortened: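 Mouse neuroblastoma N2a cells (1500/well) were preincubated 5 hr at 37 °C, then exposed to compounds for 40 hr at 37 °C in complete medium. Viability was read as intracellular ATP by CellTiter-Glo luminescence; AC50 from Hill fits.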
# [16] = Cell Viability - NIH 3T3 (AID 541; active = well fitted curve in the direction sought with a large enough effect; an effect the other way counts as inactive or inconclusive; also: nearly all actives have a fitted effect of over 25% in size); settings: NIH 3T3 cell viability, qHTS; series mostly up to 92.2 µM
# Procedure, shortened: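 NIH 3T3 mouse embryo fibroblasts (1000 cells/well) were plated in complete medium and treated with compound for 40 hr at 37 °C. Viability was read as intracellular ATP by CellTiter-Glo luminescence; AC50 values came from Hill-equation fits of concentration-response data.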
# [17] = Cell Viability - HUV-EC-C (AID 542; active = well fitted curve in the direction sought with a large enough effect; an effect the other way counts as inactive or inconclusive; also: nearly all actives have a fitted effect of over 35% in size); settings: HUV-EC-C endothelial cell viability, qHTS; series mostly up to 92.2 µM
# Procedure, shortened: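 HUV-EC-C normal human vascular endothelial cells, 1000 cells/well, pre-incubated 5 hr at 37 °C, then exposed to compounds for 40 hr at 37 °C in complete medium. Viability measured as intracellular ATP by CellTiter-Glo luminescence; AC50 from Hill fits.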
# [18] = Cell Viability - H-4-II-E (AID 543; active = well fitted curve in the direction sought with a large enough effect; an effect the other way counts as inactive or inconclusive; also: nearly all actives have a fitted effect of over 35% in size); settings: H-4-II-E rat hepatoma viability; series mostly up to 92.2 µM
# Procedure, shortened: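 Rat hepatoma H-4-II-E cells (1500/well) were plated, incubated 5 hr at 37 °C, then exposed to compounds for 40 hr at 37 °C. Cellular ATP was read by CellTiter-Glo luminescence; AC50 came from Hill-equation fits of concentration-response data.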
# [19] = Cell Viability - SH-SY5Y (AID 544; active = well fitted curve in the direction sought with a large enough effect; an effect the other way counts as inactive or inconclusive; also: nearly all actives have a fitted effect of over 55% in size); settings: SH-SY5Y neuroblastoma cell viability; at 92.2 µM (top of the series)
# Procedure, shortened: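 Human neuroblastoma SH-SY5Y cells (1500/well) in complete medium were exposed to compounds for 40 hr at 37 °C; intracellular ATP was then quantified by CellTiter-Glo luminescence after 20 min at room temperature. AC50 came from Hill-equation concentration-response fits.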
# [20] = Cell Viability - Renal Proximal Tubule (AID 545; active = well fitted curve in the direction sought with a large enough effect; an effect the other way counts as inactive or inconclusive; also: nearly all actives have a fitted effect of over 40% in size); settings: renal proximal tubule cells viability, primary cells of rat origin; series mostly up to 91.7 µM
# Procedure, shortened: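 Rat kidney proximal tubule cells, freshly isolated; 1000 cells/well, 5 hr settle, compound 40 hr 37 °C. CellTiter-Glo 20 min RT, luminescence read. AC50 by standard Hill fit.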
# [21] = at 17.2 µM (top of the series) unless noted
# Sequence of Cytochrome P450 1A2 (Homo sapiens) (P05177 whole entry, looked up): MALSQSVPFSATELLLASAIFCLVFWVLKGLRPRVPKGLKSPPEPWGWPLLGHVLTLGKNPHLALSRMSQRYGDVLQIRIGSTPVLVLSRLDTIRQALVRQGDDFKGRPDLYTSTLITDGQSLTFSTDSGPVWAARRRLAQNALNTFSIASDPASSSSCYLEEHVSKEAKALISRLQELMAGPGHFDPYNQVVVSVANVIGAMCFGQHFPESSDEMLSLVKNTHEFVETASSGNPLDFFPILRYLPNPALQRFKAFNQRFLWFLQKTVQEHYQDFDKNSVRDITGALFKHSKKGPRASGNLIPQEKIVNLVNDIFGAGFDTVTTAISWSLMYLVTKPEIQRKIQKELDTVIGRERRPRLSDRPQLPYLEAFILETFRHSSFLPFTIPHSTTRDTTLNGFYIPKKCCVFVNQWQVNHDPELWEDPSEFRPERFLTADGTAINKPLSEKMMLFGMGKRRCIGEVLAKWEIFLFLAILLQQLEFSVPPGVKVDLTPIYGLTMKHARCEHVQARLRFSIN
# Sequence of Glucocorticoid receptor (Homo sapiens) (P04150 whole entry, looked up, the tested form may be a part): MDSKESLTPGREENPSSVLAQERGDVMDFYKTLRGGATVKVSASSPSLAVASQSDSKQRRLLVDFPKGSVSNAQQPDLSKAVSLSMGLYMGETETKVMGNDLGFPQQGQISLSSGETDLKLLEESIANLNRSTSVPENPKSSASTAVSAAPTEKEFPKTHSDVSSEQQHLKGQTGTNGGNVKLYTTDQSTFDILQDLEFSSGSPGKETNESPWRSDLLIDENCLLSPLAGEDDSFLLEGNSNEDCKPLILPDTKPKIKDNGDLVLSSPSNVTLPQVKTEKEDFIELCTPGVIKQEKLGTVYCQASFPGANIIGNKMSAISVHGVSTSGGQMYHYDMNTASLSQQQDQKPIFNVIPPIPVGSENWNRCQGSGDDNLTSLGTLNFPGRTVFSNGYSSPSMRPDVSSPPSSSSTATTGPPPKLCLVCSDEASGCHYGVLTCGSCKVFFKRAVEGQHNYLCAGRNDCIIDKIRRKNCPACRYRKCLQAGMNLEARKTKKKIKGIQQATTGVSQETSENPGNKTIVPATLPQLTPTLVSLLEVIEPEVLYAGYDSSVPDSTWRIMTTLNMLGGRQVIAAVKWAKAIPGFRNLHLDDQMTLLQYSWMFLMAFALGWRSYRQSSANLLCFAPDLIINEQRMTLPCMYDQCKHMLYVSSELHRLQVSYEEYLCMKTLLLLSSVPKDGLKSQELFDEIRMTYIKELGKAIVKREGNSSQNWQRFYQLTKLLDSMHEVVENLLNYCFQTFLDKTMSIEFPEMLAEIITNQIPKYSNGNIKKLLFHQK
# Sequence of Lysosomal acid glucosylceramidase (Homo sapiens) (P04062 whole entry, looked up): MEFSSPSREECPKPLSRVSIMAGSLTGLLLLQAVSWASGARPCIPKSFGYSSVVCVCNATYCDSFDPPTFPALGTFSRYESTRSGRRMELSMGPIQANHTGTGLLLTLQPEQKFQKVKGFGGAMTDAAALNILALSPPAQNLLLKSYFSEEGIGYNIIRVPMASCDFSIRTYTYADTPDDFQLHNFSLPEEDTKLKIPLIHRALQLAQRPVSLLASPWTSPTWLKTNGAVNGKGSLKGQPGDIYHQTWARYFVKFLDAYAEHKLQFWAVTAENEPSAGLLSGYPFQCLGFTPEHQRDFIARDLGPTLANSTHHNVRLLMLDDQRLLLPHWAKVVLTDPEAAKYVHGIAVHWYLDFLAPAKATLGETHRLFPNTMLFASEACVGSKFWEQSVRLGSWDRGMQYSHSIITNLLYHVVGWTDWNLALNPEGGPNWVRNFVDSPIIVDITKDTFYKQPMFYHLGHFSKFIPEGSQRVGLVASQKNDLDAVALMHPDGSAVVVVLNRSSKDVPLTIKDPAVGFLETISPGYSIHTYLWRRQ
smiles,measurement,setting,value
CC(C)=CCC/C(C)=C/CO,Potency,[1],> 11.4 µM
same,outcome,[2],inactive
same,"activity change, negative = inhibition",[3]; [21],4.14% [at 7.69 µM]
same,Potency,[4],> 46 µM
same,Potency,[5],> 9.22 µM
same,outcome,[6],inactive
CC1CCc2cc(F)cc3c(=O)c(C(=O)O)cn1c23 (configuration not stated),outcome,[2],inactive
same,"activity change, negative = inhibition",[3]; [21],13.1%
same,outcome,[7],inactive
same,Potency,[4],> 20.6 µM
CC(=O)[C@@]1(O)CC[C@H]2[C@@H]3C[C@H](C)C4=CC(=O)C=C[C@]4(C)[C@@]3(F)[C@@H](O)C[C@@]21C,outcome,[2],inactive
same,"activity change, negative = inhibition",[3]; [21],9.08%
same,outcome,[7],inactive
same,Potency,[4],> 20.6 µM
CC[N+](CC)(CC(=O)Nc1c(C)cccc1C)Cc1ccccc1,outcome,[2],inactive
same,Potency,[8],inactive
same,outcome,[7],inactive
same,outcome,[6],inactive
O=C(O)c1ccccc1OP(=O)(O)O,outcome,[2],inactive
same,Potency,[8],inactive
same,"activity change, negative = inhibition",[3]; [21],-20.2%
same,outcome,[7],inactive
same,Potency,[4],> 20.6 µM
same,Potency,[5],> 20.6 µM
same,outcome,[6],inactive
CN1C(C)(C)CCCC1(C)C,outcome,[2],inactive
same,"activity change, negative = inhibition",[3]; at 17.2 µM (top of the series),-4.12%
same,"activity change, negative = inhibition",[3]; at 38 µM (top of the series),7.41%
same,outcome,[7],inactive
same,Potency,[4],> 46 µM and > 20.6 µM
same,Potency,[5],> 46 µM and > 20.6 µM
same,outcome,[6],inactive
CCN(CC)CCc1nc(-c2ccccc2)no1,outcome,[2],inactive
same,Potency,[8],5.01 µM (active)
same,outcome,[7],inactive
same,Potency,[4],> 20.6 µM
same,Potency,[5],> 20.6 µM
same,outcome,[6],inactive
CCCCOC(=O)c1ccc(N)cc1,outcome,[2],inactive
same,Potency,[9],> 92 µM
same,Potency,[10],> 92 µM
same,Potency,[11],> 92 µM
same,Potency,[12],> 92 µM
same,Potency,[13],> 92 µM
same,Potency,[14],> 92 µM
same,"activity change, negative = inhibition",[3]; [21],-8.04%
same,outcome,[7],inactive
same,Potency,[4],> 20.6 µM
same,Potency,[5],> 20.6 µM
same,outcome,[6],inactive
same,outcome,[15],inactive
same,outcome,[16],inactive
same,outcome,[17],inactive
same,outcome,[18],inactive
same,"viability change, negative = cytotoxic",[19],-11.2%
same,outcome,[20],inactive
Cc1cc(NC(=O)C2=C(O)c3ccccc3S(=O)(=O)N2C)no1,outcome,[2],inactive
same,Potency,[8],inactive
same,"activity change, negative = inhibition",[3]; [21],-5.7% and 4.09%
same,outcome,[7],inactive
same,Potency,[4],> 20.6 µM
same,Potency,[5],> 20.6 µM
same,outcome,[6],inactive
O=C(O)CCCc1ccccc1,outcome,[2],inactive
same,"activity change, negative = inhibition",[3]; [21],20.3%
same,outcome,[7],inactive
same,Potency,[4],> 20.6 µM
O=C(O)c1ccccc1C(=O)Nc1ccc(S(=O)(=O)Nc2nccs2)cc1,outcome,[2],inactive
same,Potency,[8],inactive
same,"activity change, negative = inhibition",[3]; [21],11.2%
same,outcome,[7],inactive
same,Potency,[4],> 20.6 µM
same,Potency,[5],> 20.6 µM
same,outcome,[6],inactive
Cc1cccc(Nc2ccccc2C(=O)O)c1C,outcome,[2],inactive
same,Potency,[8],5.01 µM (active)
same,"activity change, negative = inhibition",[3]; [21],-4.97%
same,outcome,[7],inactive
same,Potency,[4],> 20.6 µM
same,Potency,[5],> 20.6 µM
same,outcome,[6],inactive
CN1CCCN=C1COC(=O)C(O)(c1ccccc1)C1CCCCC1 (configuration not stated),outcome,[2],inactive
same,"activity change, negative = inhibition",[3]; [21],-84.1% (active)
same,outcome,[7],inactive
same,Potency,[4],> 20.6 µM
CN/C(=C\[N+](=O)[O-])NCCSCc1csc(CN(C)C)n1,outcome,[2],inactive
same,Potency,[8],inactive
same,"activity change, negative = inhibition",[3]; [21],-2.1%
same,outcome,[7],inactive
same,Potency,[4],> 20.6 µM
same,Potency,[5],> 20.6 µM
same,outcome,[6],inactive
CCN(CC)CCOC(=O)C(c1ccccc1)c1ccccc1,outcome,[2],inactive
same,Potency,[8],5.01 µM (active)
same,"activity change, negative = inhibition",[3]; [21],-79.3% (active)
same,outcome,[7],inactive
same,Potency,[4],> 20.6 µM
same,Potency,[5],> 20.6 µM
same,outcome,[6],inactive
CCc1cccc(CC)c1NC(=O)CN(CC(=O)O)CC(=O)O,outcome,[2],inactive
same,Potency,[8],inactive
same,"activity change, negative = inhibition",[3]; [21],-2.21%
same,outcome,[7],inactive
same,Potency,[4],> 20.6 µM
same,Potency,[5],> 20.6 µM
same,outcome,[6],inactive
Cn1c(=O)c2c(ncn2CCO)n(C)c1=O,outcome,[2],inactive
same,Potency,[8],inactive
same,"activity change, negative = inhibition",[3]; [21],-0.574%
same,outcome,[7],inactive
same,outcome,[6],inactive
Cc1c(NC(C)C)c(=O)n(-c2ccccc2)n1C,outcome,[2],inactive
same,Potency,[8],0.0398 µM (active)
same,"activity change, negative = inhibition",[3]; [21],-8.51%
same,outcome,[7],inactive
same,Potency,[4],> 20.6 µM
same,Potency,[5],> 20.6 µM
same,outcome,[6],inactive
CC(=O)NS(=O)(=O)c1ccc(N)cc1,outcome,[2],inactive
same,Potency,[8],inactive
same,Potency,[9],> 92 µM
same,Potency,[10],> 92 µM
same,Potency,[11],> 92 µM
same,Potency,[12],> 92 µM
same,Potency,[13],> 92 µM
same,Potency,[14],> 92 µM
same,"activity change, negative = inhibition",[3]; [21],-1.44% and -25.8%
same,outcome,[7],inactive
same,Potency,[4],> 20.6 µM
same,Potency,[5],> 20.6 µM
same,outcome,[6],inactive
same,outcome,[15],inactive
same,outcome,[16],inactive
same,outcome,[17],inactive
same,outcome,[18],inactive
same,"viability change, negative = cytotoxic",[19],-13.1%
same,outcome,[20],inactive
